# From PubChem BioAssay
# In the library only some 21% were active in any assay of this set; here they are far more common.
# IL1B secr inh: inhibitors of inflammasome signaling (IL-1 beta secretion); THP-1 LPS/ATP IL-1B secretion, AlphaLISA, 16 h; active compounds read low; activity change, % at 57.5 µM; 360,000 compounds, 4.7% hits; AID 743279; in the data active means activity change below about -50%; inconclusive means mostly about -30% to -49%
#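 Secreted IL-1B measured by AlphaLISA bead assay after 16 h compound exposure of THP-1 cells; compounds (final up to 57.5 uM) added 1 h before LPS (250 ng/mL) and ATP (1.25 mM) stimulation; lower signal means less secretion.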
# RORg inh: ROR gamma (mouse) transcription inhibition; 310,000 compounds, 5.4% hits; Potency, µM (doses to about 53.6 µM), inactives show at the top dose activity change, negative = inhibition, hits mostly inhibitors; Drosophila S2 Gal4-RORgamma UAS-luciferase reporter, 20 h; P51450; further: potency means the concentration at half of the fitted maximal effect; nearly all actives have a fitted effect of over 60% in size
# Target sequence (P51450 whole entry, looked up, the tested form may be a part): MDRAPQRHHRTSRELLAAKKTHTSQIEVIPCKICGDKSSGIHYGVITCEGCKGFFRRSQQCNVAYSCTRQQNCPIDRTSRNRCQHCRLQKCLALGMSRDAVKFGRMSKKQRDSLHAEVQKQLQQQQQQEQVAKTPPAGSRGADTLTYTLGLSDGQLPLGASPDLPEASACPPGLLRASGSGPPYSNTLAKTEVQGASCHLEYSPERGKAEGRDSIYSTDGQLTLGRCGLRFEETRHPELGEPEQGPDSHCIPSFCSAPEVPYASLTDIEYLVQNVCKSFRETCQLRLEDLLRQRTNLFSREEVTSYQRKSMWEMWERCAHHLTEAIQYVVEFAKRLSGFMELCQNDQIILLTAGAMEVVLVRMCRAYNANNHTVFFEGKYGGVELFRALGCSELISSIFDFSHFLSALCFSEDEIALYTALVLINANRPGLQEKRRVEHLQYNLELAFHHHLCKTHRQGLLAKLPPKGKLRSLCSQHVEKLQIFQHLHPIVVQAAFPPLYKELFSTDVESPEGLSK
#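 Using a luciferase readout, inhibitors were identified by reduced reporter activity in Drosophila cells coexpressing a copper-inducible Gal4–ROR gamma fusion and UAS-driven Photinus luciferase, incubated 20 hr after 700 uM copper sulfate.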
# TDP1 cell noCPT: qHTS for Inhibitors of human tyrosyl-DNA phosphodiesterase 1 (TDP1): qHTS in cells in absence of CPT. Potency, µM (titrated, usually from 46.2 µM), for inactives: at the top dose activity change, negative = growth inhibition, usual class: inhibitors. DT40 Tdp1-/- hTDP1 cells, no CPT, ATP luminescence, 48 h. 420,000 compounds, 15% hits; further: potency means the concentration at half of the fitted maximal effect; nearly all actives have a fitted effect of over 55% in size
#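 Stably hTDP1-transfected Tdp1-null chicken DT40 cells were treated with library compounds minus camptothecin and grown for at least 48 hr at 37 °C, after which cellular ATP was quantified by luminescence.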
# ELG1 DNA repair: inhibitors of ELG1-dependent DNA repair in HEK293T cells; HEK293T ELG1-luciferase reporter, luminescence, 16 h; DNA damage induced by 5-fluorouridine; Potency, µM (series often up to 46.1 µM), inactives show at the top dose activity change, negative = inhibition, actives largely listed as inhibitors; 330,000 compounds, 2.3% hits; further: potency means the concentration at half of the fitted maximal effect; nearly all actives have a fitted effect of over 55% in size
#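 In this reporter screen, reduction of luminescence relative to DMSO vehicle indicated activity. Compounds and 5-fluorouridine were added together to 2,000 cells per well, incubated for 16 hr at 37 °C, then developed with ONE-Glo.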
# TDP1 cell CPT: growth inhibition of DT40 Tdp1-/-;hTDP1 cells with camptothecin (screen for TDP1 inhibitors). chicken DT40 Tdp1-/-;hTDP1 cells + 20 nM CPT, ATP luminescence, 48 h. Potency, µM (titrated, usually from 46.2 µM), for inactives: top-dose activity change, negative = growth inhibition, usual class: inhibitors. 420,000 compounds, 12% hits; further: potency means the concentration at half of the fitted maximal effect; nearly all actives have a fitted effect of over 55% in size
#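 Cell growth measured by CellTiter-Glo luminescence after a minimum 48 h, 37 C compound exposure with 20 nM CPT in Tdp1-knockout DT40 cells stably expressing hTDP1, seeded 400/well; qHTS titration format.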
# VP16 counter: Gal4-VP16 reporter inhibition counter-screen; 310,000 compounds, 3.5% hits; Potency, µM (top dose mostly 53.6 µM), without a hit: at the top dose activity, negative = inhibition, most hits filed as inhibitors; Drosophila S2 Gal4-VP16 UAS-luciferase, luminescence, 20 h;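 further: Gal4-VP16 expression switched on by copper sulfate through the metallothionein promoter; potency means the concentration at half of the fitted maximal effect; nearly all actives have a fitted effect of over 50% in size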
# * = called active by the depositor; ? = inconclusive; / = not tested or not shown; [ ] = another dose, or the depositor's remark. Unless noted, the call rests on the fitted dose curve; in most records, active means well fitted curve in the direction sought with a large enough effect; inconclusive means small, poorly fitted or top-dose-only effect, or another doubt; inactive means no such curve, though single readings can be large; an effect the other way counts as inactive or inconclusive. On the % scale 0 is the no-effect control and ±100 the full control effect.
SMILES,IL1B secr inh,RORg inh,TDP1 cell noCPT,ELG1 DNA repair,TDP1 cell CPT,VP16 counter
COC(=O)[C@H](Cc1ccccc1)NC(=O)C1CCN(C(=O)[C@H](C)NS(=O)(=O)c2ccc(C)cc2)CC1,-50*,-12%,7%,1%,-8%,2%
CN(C)S(=O)(=O)Nc1cccc(NC(=O)CC23CC4CC(CC(C4)C2)C3)c1,-73*,74%,-24%,?,-26%,-4%
Cc1ccc(NS(=O)(=O)c2c(C)[nH]c(C)c2C(=O)N2CCCCC2)c(Cl)c1,0,3%,-19%,0%,?,-5%
COc1ccccc1-c1nnc(SC(C(=O)c2c[nH]c3ccccc23)c2ccccc2)n1C (stereo unspecified),-51*,?,16µM*,?,21µM*,-17%
O=C(CSc1nc(O)c(C/C=C/c2ccccc2)c(=O)[nH]1)Nc1cccc(F)c1,/,/,-30%,/,4%,/
O=C(COC(=O)c1n[nH]c(=O)c2ccccc12)Nc1ccccc1,-8,/,-2%,-1%,-6%,/
COC(=O)[C@@]12CCCCN1[C@H](c1ccc(SC3CCCCC3)c(OC)c1)[C@@H]1C(=O)N(C)C(=O)[C@@H]12,-25,/,?,-5%,?,/
CC(OC(=O)c1snc(C(=O)NC2CCCCC2)c1N)C(=O)NC(C)(C)C (stereo unspecified),0,?,13µM*,?,14µM*,?
COc1cccc(C(=O)Nc2nc(-c3ccccc3)c(-c3ccccc3)o2)c1,76,2.5µM*,?,?,?,3.2µM*
CCN(CC)Cc1c(O)c(Cl)cc2c3c(c(=O)oc12)CCCC3,12,-21%,?,-8%,?,-1%
Cn1cc(-c2cc3n(n2)CCC(=O)N3CC(=O)O)c2ccccc21,/,/,-1%,/,-6%,/
CC1(Cc2ccc(F)cc2)C(=O)Nc2ccc(S(=O)(=O)NC3CCCCC3)cc21 (stereo unspecified),0,/,?,/,?,/
COc1cccc(CN(C)Cc2nc(Cc3ccccc3Cl)no2)c1,0,4%,-8%,6%,6%,-15%
CC(C)C[C@@H]1COc2cccc(N(C)CCO)c2S(=O)(=O)N1,22,/,?,/,-46%,/
Cc1sc(NC(=O)CN2CCOCC2)nc1-c1ccc2c(c1)CCN2S(=O)(=O)c1ccccc1,-2,7.1µM*,9.2µM*,?,21µM*,5.6µM*
Cn1cccc1-c1nc2ccc([N+](=O)[O-])cc2[nH]1,-16,6%,?,?,-1%,11%
CCOc1cc(/C=N/NC(=O)c2cccnc2)ccc1OC(=O)c1ccco1,-4,15%,-18%,-8%,-7%,5%
C=CCn1c(Oc2cc(C)ccc2C)nc2c1c(=O)n(C)c(=O)n2C,-1,-4%,16µM*,?,15µM*,5%
CN(CC(=O)Nc1ccccc1Cl)C(=O)COC(=O)C1CC1,8,/,8%,25%,11%,/
c1ccc(CNc2nc(-c3cccs3)nc3ccccc23)nc1,-77*,-5%,?,-19%,?,9%
CC1CCCN(CCOc2cccc(Oc3ccccc3)c2)C1 (stereo unspecified),-30,-12%[1.91 µM],?,-5%,26µM*,10%
C/C(CC(=O)Nc1ccc(C)c(Cl)c1)=N\NC(=O)Cc1cccs1,-6,-31%,-10%,0%,-26%,-4%
S=c1[nH]nc(-c2cc(-c3ccccc3)n[nH]2)n1/N=C/c1ccc(Cl)c(Cl)c1,63,10µM*,?,19%,?,7.9µM*
CCCCCCCCCCCCCCCCCC(=O)OCC(O)CO (stereo unspecified),/,5%[10 µM],-12%,/,-25%,-13%
COc1ccccc1CCC(=O)OCC(=O)c1c(N)n(CC(C)C)c(=O)n(C)c1=O,32,/,-9%,?,?,/
SMILES,IL1B secr inh,RORg inh,TDP1 cell noCPT,ELG1 DNA repair,TDP1 cell CPT,VP16 counter
Oc1ccc(Cl)cc1CNc1ccc(Br)cn1,?,?,-20%,?,-13%,?
CCCNC(=S)N1CCC(C(=O)c2ccc(Cl)cc2)CC1,29,-11%[1.91 µM],?,7%,23µM*,-2%
Cc1cc(C)c(S(=O)(=O)N2CCN(C(=O)c3ccc4c(c3)OCO4)CC2)c(C)c1,-60*,?,?,-19%,-20%,-4%
CCOC(=O)C1(C)NC(c2ccccc2F)C2C(=O)N(c3cccc(C(C)=O)c3)C(=O)C21 (stereo unspecified),13,0%,18µM*,-6%,23µM*,-2%
COc1cc(C)ccc1NC(=O)Cc1csc(NC(=O)Nc2ccccc2OC)n1,3,/,23µM*,?,23µM*,/
CC1CCN(S(=O)(=O)c2cc(C(=O)N3CCN(c4ncccn4)CC3)ccc2Br)CC1,-18,33%,23µM*,18µM*,?,7.1µM*
COc1ccc(-c2c(C#N)c(N)nc3c2CCCCCC3)cc1OC,3,-16%,-18%,11%,-12%,-8%
COc1ccc(NC(=O)C(=O)NCCN2CCN(C(=O)c3ccc(C(C)(C)C)cc3)CC2)cc1,18,20%,16µM*,-12%,16µM*,-4%
